Test results: ChEMBL document CHEMBL5724796, “Tm Shift (DSF) assay results for EUbOPEN Chemogenomics Library” (2024)
Residues, ends and D or L forms follow the SMILES beside them. *: point of attachment. Cbz = O=C(OCc1ccccc1)*; Boc = CC(C)(C)OC(=O)*; CH2F = FC*

target: Bromodomain-containing protein 4 (Homo sapiens) (UniProt O60885); settings: Compound concentration 20.0 uM

SMILES	ΔTm
CCn1c(=S)[nH]c2cc3c(NCc4ccccc4N4CCC(CO)CC4)ncnc3cc21	4.86 °C
COc1cc2c(cc1OC)[C@H]1C[C@@H](O)[C@H](CC(C)C)CN1CC2	1.89 °C
C=CCn1c(N[C@@H]2C[C@H](c3ccc(OCc4ccccc4)cc3)CN(C)C2)nc2cc[nH]c2c1=O	0.73 °C
CC(C)[C@H](NC(=O)[C@H](CCC(=O)O)NC(=O)[C@H](C)NC(=O)OC(C)(C)C)C(=O)N[C@H](C=O)CC(=O)O (Boc-AEVD-aldehyde)	-2.26 °C
Cc1cnc(-c2ccccc2C(C)C)nc1NCc1ccc(-n2ccnn2)cc1	-1.87 °C
O=C(c1ccc2c(ccn2-c2ccc(F)cc2)c1)N1CC(N2CCN(C(=O)c3nccs3)CC2)C1	-3.81 °C
Cc1c(Nc2ccc(S(=O)(=O)N3CCN(C)CC3)cc2F)nc2ccc(-c3cnn(C4CC4)c3)cn2c1=O	-2.59 °C
CC(=O)Nc1ccc(C(=O)Nc2ccc(F)cc2N)cc1	-2.84 °C
CCCCCCCCCCCCCCCCNNC(=O)c1cccs1	-1.37 °C
CCNC(=O)NCCSC[C@H]1O[C@@H](n2cnc3c(N)ncnc32)[C@H](O)[C@@H]1O	-1.51 °C
CNc1cc(-c2cccc(Cl)c2Cl)nc(N)n1	-2.61 °C
CCNC(=O)/C=C/c1cccc(Br)c1	-0.78 °C
O=C(c1cc(Cc2n[nH]c(=O)c3ccccc23)ccc1F)N1CCN(C(=O)C2CC2)CC1	15.7 °C
CCCOC(=O)N1CCN(C(=O)c2ccc3c(Cl)cc(-c4ccc(C5(N)CC5)cc4)nc3c2)C[C@H]1C	-1.83 °C
CC(C)C[C@@H](C=O)NC(=O)[C@@H](NS(=O)(=O)c1ccc(F)cc1)C(C)C	-1.83 °C
CC(C)NCC(O)COC(Cn1c2ccccc2c2ccccc21)Cn1c2ccccc2c2ccccc21 (stereo not drawn)	0 °C
COc1ccc(-c2c(-c3ccc(C#N)c(F)c3)nc(N3CCC(N)CC3)n(C)c2=O)cc1F	-3.53 °C
Cc1noc2c1-c1ccccc1C(c1ccc(Cl)cc1)=N[C@H]2CC(N)=O	8.17 °C
Cc1ncc(Cl)cc1NCc1ccc(C(=O)N[C@@H](CC2CCCC2)C(=O)NC2CC2)s1	-3.44 °C
O=C(NO)c1cccc(C(=O)NCCc2ccccc2)c1	-1.69 °C

SMILES	ΔTm
N#Cc1c(N)[nH]c2cc(/C=C/c3cccc(F)c3)ccc12	3.17 °C
O=C(O)CCNc1cc(N2CCc3ccccc3CC2)nc(-c2ccccn2)n1	0.28 °C
CN1CCN(c2cc(C(=O)Nc3ncc(SCc4cccc(C(F)(F)F)c4)s3)ccn2)CC1	-0.44 °C
CC1=NN(c2ccc(C(=O)O)cc2)C(=O)/C1=C/c1ccc(-c2cc(C)c(C)cc2[N+](=O)[O-])o1	-0.48 °C
CC(C)(C)NS(=O)(=O)c1cccc2c(NC(=O)[C@H](Cc3ccccc3)NC(=O)C3CCCCC3)cccc12	1.07 °C
CC(=O)N1CCC(c2ccc(C(=O)NC(=N)N)cc2C(F)(F)F)CC1	0.39 °C
O=C(NO)c1cnc(NC2(c3ccccc3)CC2)nc1	-1.48 °C
CC(C)c1cnc(CSc2cnc(NC(=O)C3CCNCC3)s2)o1	-1.43 °C
O=C(O)CCNC(=S)NCCCC[C@H](NS(=O)(=O)c1cccc(F)c1)C(=O)N[C@@H](Cc1c[nH]c2ccccc12)C(=O)NC1CCC1	-3.5 °C
CNCC[C@@H](Oc1ccccc1C)c1ccccc1	-2.85 °C
CCN(C(=O)c1cc(F)ccc1Oc1cncnc1N1CC2(CCN(C[C@H]3CC[C@H](NS(=O)(=O)CC)CC3)CC2)C1)C(C)C	-2.35 °C
Cc1ccc2c(c1)nc(/C=C/c1cccc3cccnc13)n2-c1cccc(OCCCN2CCN(C)CC2)c1	-5.41 °C
CN1Cc2c(Cl)cc(Cl)cc2[C@H](c2cccc(S(=O)(=O)NCCOCCOCCNC(=O)NCCCCNC(=O)NCCOCCOCCNS(=O)(=O)c3cccc([C@@H]4CN(C)Cc5c(Cl)cc(Cl)cc54)c3)c2)C1	-2.19 °C
C[C@H](NC(=O)[C@H](Cc1ccccc1)NC(=O)OCc1ccccc1)C(=O)CF	-2.33 °C
Cc1cc(C)nc(SCC(=O)Nc2ncc(Cc3cccc(OCc4cn(Cc5ccccc5)nn4)c3)s2)n1	-6.78 °C
COC(=O)CC(NC(=O)C(C)NC(=O)C(NC(=O)C(CC(=O)OC)NC(=O)C(NC(=O)OCc1ccccc1)C(C)C)C(C)C)C(=O)CF (stereo not drawn) (Cbz-VD(OMe)VAD(OMe)-CH2F; configuration not given here)	-1.13 °C
CC1C(C#N)=C(N)OC2=C1C(=O)CC(c1cccc3ccccc13)C2 (stereo not drawn)	-2.09 °C
Cc1ccc(C(=O)Nc2ccc(S(=O)(=O)O)c3cc(S(=O)(=O)O)cc(S(=O)(=O)O)c23)cc1NC(=O)c1cccc(NC(=O)Nc2cccc(C(=O)Nc3cc(C(=O)Nc4ccc(S(=O)(=O)O)c5cc(S(=O)(=O)O)cc(S(=O)(=O)O)c45)ccc3C)c2)c1	-5.41 °C
CN1C[C@@H]2[C@H](C1)[C@H]2CN(Cc1ccc(F)c(Cl)c1)C(=O)c1cn(C)cn1	-2.2 °C

target: Cyclin-dependent kinase 2 (Homo sapiens) (UniProt P24941); settings: Compound concentration 20.0 uM

SMILES	ΔTm
CCn1c(=S)[nH]c2cc3c(NCc4ccccc4N4CCC(CO)CC4)ncnc3cc21	-0.14 °C
COc1cc2c(cc1OC)[C@H]1C[C@@H](O)[C@H](CC(C)C)CN1CC2	0.25 °C
C=CCn1c(N[C@@H]2C[C@H](c3ccc(OCc4ccccc4)cc3)CN(C)C2)nc2cc[nH]c2c1=O	-0.03 °C
CC(C)[C@H](NC(=O)[C@H](CCC(=O)O)NC(=O)[C@H](C)NC(=O)OC(C)(C)C)C(=O)N[C@H](C=O)CC(=O)O (Boc-AEVD-aldehyde)	-0.28 °C
Cc1cnc(-c2ccccc2C(C)C)nc1NCc1ccc(-n2ccnn2)cc1	-0.07 °C
O=C(c1ccc2c(ccn2-c2ccc(F)cc2)c1)N1CC(N2CCN(C(=O)c3nccs3)CC2)C1	-1.22 °C
Cc1c(Nc2ccc(S(=O)(=O)N3CCN(C)CC3)cc2F)nc2ccc(-c3cnn(C4CC4)c3)cn2c1=O	0.26 °C
CC(=O)Nc1ccc(C(=O)Nc2ccc(F)cc2N)cc1	-0.66 °C
CCCCCCCCCCCCCCCCNNC(=O)c1cccs1	-0.3 °C
CCNC(=O)NCCSC[C@H]1O[C@@H](n2cnc3c(N)ncnc32)[C@H](O)[C@@H]1O	0.53 °C
CNc1cc(-c2cccc(Cl)c2Cl)nc(N)n1	0.11 °C
CCNC(=O)/C=C/c1cccc(Br)c1	0.01 °C
O=C(c1cc(Cc2n[nH]c(=O)c3ccccc23)ccc1F)N1CCN(C(=O)C2CC2)CC1	0.66 °C
CCCOC(=O)N1CCN(C(=O)c2ccc3c(Cl)cc(-c4ccc(C5(N)CC5)cc4)nc3c2)C[C@H]1C	0.05 °C
CC(C)C[C@@H](C=O)NC(=O)[C@@H](NS(=O)(=O)c1ccc(F)cc1)C(C)C	-0.11 °C
CC(C)NCC(O)COC(Cn1c2ccccc2c2ccccc21)Cn1c2ccccc2c2ccccc21 (stereo not drawn)	-0.87 °C
COc1ccc(-c2c(-c3ccc(C#N)c(F)c3)nc(N3CCC(N)CC3)n(C)c2=O)cc1F	0 °C
Cc1noc2c1-c1ccccc1C(c1ccc(Cl)cc1)=N[C@H]2CC(N)=O	0.94 °C
Cc1ncc(Cl)cc1NCc1ccc(C(=O)N[C@@H](CC2CCCC2)C(=O)NC2CC2)s1	-0.15 °C
O=C(NO)c1cccc(C(=O)NCCc2ccccc2)c1	1.3 °C

SMILES	ΔTm
N#Cc1c(N)[nH]c2cc(/C=C/c3cccc(F)c3)ccc12	2.67 °C
O=C(O)CCNc1cc(N2CCc3ccccc3CC2)nc(-c2ccccn2)n1	-0.09 °C
CN1CCN(c2cc(C(=O)Nc3ncc(SCc4cccc(C(F)(F)F)c4)s3)ccn2)CC1	-0.22 °C
CC1=NN(c2ccc(C(=O)O)cc2)C(=O)/C1=C/c1ccc(-c2cc(C)c(C)cc2[N+](=O)[O-])o1	0.29 °C
CC(C)(C)NS(=O)(=O)c1cccc2c(NC(=O)[C@H](Cc3ccccc3)NC(=O)C3CCCCC3)cccc12	0.3 °C
CC(=O)N1CCC(c2ccc(C(=O)NC(=N)N)cc2C(F)(F)F)CC1	0.7 °C
O=C(NO)c1cnc(NC2(c3ccccc3)CC2)nc1	0.47 °C
CC(C)c1cnc(CSc2cnc(NC(=O)C3CCNCC3)s2)o1	6.28 °C
O=C(O)CCNC(=S)NCCCC[C@H](NS(=O)(=O)c1cccc(F)c1)C(=O)N[C@@H](Cc1c[nH]c2ccccc12)C(=O)NC1CCC1	-0.16 °C
CNCC[C@@H](Oc1ccccc1C)c1ccccc1	0.13 °C
CCN(C(=O)c1cc(F)ccc1Oc1cncnc1N1CC2(CCN(C[C@H]3CC[C@H](NS(=O)(=O)CC)CC3)CC2)C1)C(C)C	0.16 °C
Cc1ccc2c(c1)nc(/C=C/c1cccc3cccnc13)n2-c1cccc(OCCCN2CCN(C)CC2)c1	-0.28 °C
CN1Cc2c(Cl)cc(Cl)cc2[C@H](c2cccc(S(=O)(=O)NCCOCCOCCNC(=O)NCCCCNC(=O)NCCOCCOCCNS(=O)(=O)c3cccc([C@@H]4CN(C)Cc5c(Cl)cc(Cl)cc54)c3)c2)C1	-0.62 °C
C[C@H](NC(=O)[C@H](Cc1ccccc1)NC(=O)OCc1ccccc1)C(=O)CF	0.15 °C
Cc1cc(C)nc(SCC(=O)Nc2ncc(Cc3cccc(OCc4cn(Cc5ccccc5)nn4)c3)s2)n1	-3.98 °C
COC(=O)CC(NC(=O)C(C)NC(=O)C(NC(=O)C(CC(=O)OC)NC(=O)C(NC(=O)OCc1ccccc1)C(C)C)C(C)C)C(=O)CF (stereo not drawn) (Cbz-VD(OMe)VAD(OMe)-CH2F; configuration not given here)	0.27 °C
CC1C(C#N)=C(N)OC2=C1C(=O)CC(c1cccc3ccccc13)C2 (stereo not drawn)	-0.28 °C
Cc1ccc(C(=O)Nc2ccc(S(=O)(=O)O)c3cc(S(=O)(=O)O)cc(S(=O)(=O)O)c23)cc1NC(=O)c1cccc(NC(=O)Nc2cccc(C(=O)Nc3cc(C(=O)Nc4ccc(S(=O)(=O)O)c5cc(S(=O)(=O)O)cc(S(=O)(=O)O)c45)ccc3C)c2)c1	-2.98 °C
CN1C[C@@H]2[C@H](C1)[C@H]2CN(Cc1ccc(F)c(Cl)c1)C(=O)c1cn(C)cn1	0.3 °C
